# NLRP3 yeast inh: blocks the NALP3 inflammasome reconstituted in yeast; Yeast reconstituted NLRP3/ASC/caspase-1, beta-gal luminescence, 24 h; inhibition, % at 10 µM; 0.39% of 330,000 active;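 active = inhibition of 50% or more; inactive = inhibition below 50%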;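 also: plate controls were induced DMSO wells for no effect and uninduced yeast grown without galactose for full effect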
# tim23-1 inh: inhibits growth of tim23-1 mutant yeast | inhibition, % at 20 µM | S. cerevisiae tim23-1 growth, BacTiter-Glo luminescence, 24 h | AID 463212 | 1.3% of 330,000 active;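 active = growth inhibition of the mutant yeast at or above 50%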;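 also: temperature-sensitive mutant grown at 25 °C; plate controls were DMSO-treated mutant yeast for no effect and medium wells lacking yeast for full effect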
# tim10-1 inh: inhibits growth of tim10-1 mutant yeast. inhibition, % at 20 µM. AID 463190. S. cerevisiae tim10-1 ts strain growth, BacTiter-Glo, 24 h. 2.2% of 330,000 active;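 active = inhibition of at least 40%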;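 also: mutant grown at 25 °C; 0% = DMSO wells with yeast and 100% = wells holding no yeast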
# PfHsp90 set2: inhibits growth of yeast expressing Plasmodium falciparum Hsp90; S. cerevisiae expressing PfHsp90, BacTiter-Glo ATP, 48 h; yeast lacking PDR1 and PDR3 efflux regulators; inhibition, % at 9.4 µM; 0.32% of 310,000 active;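 active = every replicate shows inhibition above about 80%, whatever the replicate mean, limit read from the data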;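 also: 0% = DMSO neutral controls and 100% = 20 µM radicicol positive controls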
# TIM10 inh: inhibits growth of TIM10 yeast strain; AID 463195; 1.4% of 330,000 active; S. cerevisiae TIM10 strain growth, BacTiter-Glo luminescence, 24 h; inhibition, % at 10 µM;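 active = inhibition of 40% or more at the single tested concentration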;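 also: wild-type TIM10 isogenic control strain grown at permissive 25 °C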
# NALP3 yeast conf: confirmation of NALP3 inhibitors in yeast; shares compounds with NLRP3 yeast inh; AID 435006; yeast expressing human NALP3, luminescence; 81% of 1,300 active; inhibition, % at 10 µM; in the data active = inhibition above about 48%
# Casp1 ASC ctr: caspase-1-ASC yeast counter-screen hit | 66% of 1,000 active | inhibition, % at 10 µM | AID 488784 | shares compounds with NLRP3 yeast inh | yeast expressing Caspase-1-ASC, luminescence counter screen
# NALP3 yeast rt: confirmation retest of NALP3 inhibitors in yeast | shares compounds with NLRP3 yeast inh | yeast expressing human NALP3, luminescence read-out | inhibition, % at 10 µM | 53% of 1,000 active | AID 488794
# * marks the source's active call; other numbers are inactive results; / = no result shown. An excerpt weighted towards active compounds, which were near 3.7% of everything screened. Rule as the data show it, unless noted: active = inhibition above about 50%; inactive = the rest.
SMILES,NLRP3 yeast inh,tim23-1 inh,tim10-1 inh,PfHsp90 set2,TIM10 inh,NALP3 yeast conf,Casp1 ASC ctr,NALP3 yeast rt
O=C(Nc1ccc(Cl)cc1)c1cncs1,4.2,26.1,-12.2,11.2,15.9,/,/,/
NCCc1nnc(SCC(=O)c2ccc(Cl)cc2)o1,56.3*,9.9,-0.5,19.0,-0.5,71.2*,/,/
c1ccc(Sc2cccc3ccccc23)c(CNC2=NCCN2)c1,73.7*,13.1,-34.2,-8.7,9.9,62.9*,48.9,69.7*
Cc1nn(-c2c(Cl)cc(Cl)cc2Cl)c(=O)c2ccccc12,62.7*,34.4,13.9,3.8,-1.4,72.8*,59.2*,53.4*
COc1ccc(NC(=O)c2cccnc2N2CCOCC2)cc1,8.8,13.6,-0.5,-33.3,-1.5,/,/,/
Cc1ccc(NC(=S)NNC(C)(C)C)cc1,51.3*,-4.4,7.9,-10.6,1.8,43.2,61.0*,30.7
Cc1cccc(C(=O)O/N=C/c2ccc(Br)cc2)c1,8.7,18.9,26.6,-7.6,26.6,/,/,/
COc1ccc(S(=O)(=O)N2CCOCC2)cc1NC(=O)CN1CCCc2ccccc21,19.7,0.0,-1.4,18.5,5.8,/,/,/
N#Cc1sc2nc(-c3cccs3)cc(-c3ccc(Cl)cc3)c2c1N,3.4,3.1,16.7,-27.3,9.8,/,/,/
CC1(C(=O)OCc2cc(=O)n3cc(Br)ccc3n2)CC1(Cl)Cl (stereo not given),64.0*,40.6,23.9,5.3,-0.7,71.5*,77.8*,64.2*
O=S(=O)(Nc1nc2ccccc2nc1N1CCN(c2ccccn2)CC1)c1ccc(Cl)cc1,/,/,/,104.0*,/,/,/,/
CCCC(=O)NC(c1ccc(OC)c(OC)c1)c1cc(Cl)c2cccnc2c1O (stereo not given),16.9,7.9,25.5,100.1*,-7.5,/,/,/
N#Cc1ccc(C(=O)NC(=S)N2CCN(C=O)CC2)cc1,4.9,11.0,23.0,-4.7,3.3,/,/,/
N#Cc1nc(COc2ccc(Cl)cc2)oc1N1CCCCCC1,12.5,22.7,9.2,16.4,26.2,/,/,/
O=C1NCCN1Cc1ccccc1,2.2,1.4,1.3,/,-4.3,/,/,/
COc1ccccc1-c1cc(C(=O)NCc2ccco2)no1,26.1,22.0,20.9,-10.2,-8.3,/,/,/
Cn1c(N)c(C(=O)COC(=O)c2ccc(Cl)c(S(=O)(=O)N3CCCC3)c2)c(=O)n(C)c1=O,20.5,23.7,11.7,-21.2,-4.8,/,/,/
COC(=O)c1cn(-c2ccccc2)nc1-c1ccccc1,29.6,21.3,10.8,7.0,10.7,/,/,/
Cc1noc(C)c1CSCC(=O)Nc1ccc(S(=O)(=O)C(F)F)cc1,13.5,6.2,26.2,-7.2,15.9,/,/,/
Fc1cccc(Nc2ncnc3c2cnn3-c2ccccc2)c1,62.9*,37.9,2.3,22.0,0.8,77.0*,/,/
O=C(Nc1cccnc1)c1cc(-c2ccccc2)on1,50.2*,7.4,-10.4,-10.2,6.5,39.8,/,/
CCCCC(=O)NC(c1cccs1)c1cc(Cl)c2cccnc2c1O (stereo not given),20.3,43.9,22.9,102.5*,13.1,/,/,/
O=C(CSc1cccc2cccc(Cl)c12)NCc1cccs1,51.6*,14.1,27.1,4.3,15.0,64.6*,45.0,31.4
NCCc1nnc(SCc2c(F)cccc2Cl)o1,77.5*,2.3,4.1,-5.0,-1.4,87.8*,71.5*,83.0*
CC1(C)CC(CC(=O)Nc2nccs2)(c2ccccc2)CCO1 (stereo not given),29.1,8.0,3.1,-15.1,7.1,/,/,/
CCOc1cc(C2Nc3ccccc3C(=O)N2c2ccccc2)c(Br)cc1OCC(=O)O (stereo not given),-100.0,-1.6,5.9,-38.2,-1.3,-31.0,/,/
CSc1nc2ccc(S(N)(=O)=O)cc2s1,0.0,9.9,12.3,-17.1,-4.5,/,/,/
CC(=O)Nc1ccc(NS(=O)(=O)c2ccc(-c3cnc(C4CC4)o3)cc2)cc1,14.0,12.1,12.3,-14.3,-1.1,/,/,/
CCCCOc1ccc(N(CC(=O)NC2CCCCC2)C(=O)CCC(=O)Nc2ccccn2)cc1,16.3,-10.5,-1.4,14.4,-12.8,/,/,/

# Compound activity (PubChem)
